Assay outcomes as filed in PubChem BioAssay.
A selection: hits, their analogues and other compounds. The true share with any hit is near 3.9%.
HSF1 activator: increases HSF-1 driven luciferase reporter signal. 300,000 compounds, 1.7% hits. NIH3T3-HGL HSF-1 luciferase reporter, MG132, 8 h; 100% = twice DMSO control signal. activation, % at 9 µM;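 active = mean replicate activation of at least 50% with a set share of replicates each reaching 50%; inconclusive = only one of those two conditions met; inactive = mean below 50% and too few replicates reaching it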;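 also: 0% = median of the neutral control wells and 100% = twice that signal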
Wnt bcat act: activators of Wnt/beta-catenin signaling; Wnt/beta-catenin reporter cell assay, activator, plate reader; activation, % at 9.35 µM; 300,000 compounds, 1.2% hits; in the data active = activation above about 30%, passing the limit was not always enough; inconclusive = no clear call, values can overlap the other calls;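 also: 0% = neutral control wells and 100% = positive control wells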
esBAF inh: inhibitors of esBAF chromatin remodeling in mouse ES cells; Bmi1-luciferase knock-in reporter, 24 h; 100% = twice the neutral-well signal; reporter increase, % at 12.5 µM; 350,000 compounds, 2% hits; AID 602393; in the data active = activation above about 40%; inconclusive = no clear call, values can overlap the other calls;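 also: 0% = median of the plate's neutral control wells and 100% = double that signal; a rise in the Bmi1 reporter signal indicates esBAF inhibition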
HSF1 inh: HSF1 inhibition; NIH3T3-HGL HSE-luciferase, MG132-induced, luminescence 8 h; hits give low values; activity change, negative = inhibition, % at 7.5 µM (by protocol); 300,000 compounds, 0.77% hits;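 active = more than half of replicate wells show activity change below -50%, luminescence cut by over half; inconclusive = some wells, but at most half, below -50%; inactive = no replicate well below -50%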;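 also: luciferase reports HSF-1 transcriptional activity via heat shock element; 0% = median of DMSO wells and -100% = zero luminescence signal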
MITF act: activators of MITF-driven TRPM1 promoter activity in SK-MEL-5 cells. SK-MEL-5 TRPM1-promoter luciferase, 24 h; % of positive control, neutral wells = 0. activation, % at 12.5 µM. 300,000 compounds, 0.75% hits;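 active = mean activation of at least 80% with every replicate also reaching 80%; inconclusive = mean reaches 80% but some replicate falls short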;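 also: 0% = neutral control wells and 100% = parthenolide positive control wells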
An asterisk follows results filed as active; ? = inconclusive; . = no result shown.

SMILES	HSF1 activator	Wnt bcat act	esBAF inh	HSF1 inh	MITF act
CN1C(=O)C(C)(C)c2cc(S(=O)(=O)N3CCC(C(=O)NCc4ccc(Cl)cc4)CC3)ccc21	66*	-1	2	37	10
CCCCOC(=O)c1ccc(-c2ccc(/C=N/NC(=S)NCC)o2)cc1	-52	2	46*	-38	-4
C[C@@H](NC(=O)C[C@@H]1C[C@@H]2c3cc(NC(=O)CN(C)C)ccc3O[C@@H]2[C@@H](CO)O1)c1ccccc1	.	.	3	.	.
O=C(c1cccc(F)c1)N1CC[C@@H]2[C@H]1c1cc(-c3ccc(F)cc3)ccc1N[C@@H]2CO	.	.	-1	.	.
COc1ccc(C(=O)NC(=S)Nc2ccc(CN3CCOCC3)cc2)cc1Cl	-12	-2	-9	-11	0
O=C(Nc1ccc(NC(=O)C23CC4CC(CC(C4)C2)C3)cn1)c1ccco1	20	.	49*	11	96*
CCC(=O)N1C[C@@H]2[C@H](c3ccccc31)[C@@H](CO)N2C(=O)Nc1ccccc1F	.	.	-5	.	.
CCOc1ccc(OCCC(=O)OCC(=O)N2CCN(S(=O)(=O)c3ccc(Cl)cc3)CC2)cc1	87*	-2	-4	62	-38
COc1cccc(NC(=O)N[C@@H]2CC[C@H](CC(=O)N3CCOCC3)O[C@@H]2CO)c1	.	.	-1	.	.
CC(C)Cc1ccc(-c2cc3nc(NCCOc4ccccc4)ccn3n2)cc1	.	0	58*	.	.
COc1ccc(CN(C)C[C@H]2OCCCC[C@@H](C)Oc3ccc(NS(=O)(=O)c4ccc(F)cc4)cc3C(=O)N([C@@H](C)CO)C[C@H]2C)cc1	.	.	0	.	.
COc1ccc(S(=O)(=O)N[C@@H]2CC[C@@H](CCn3cc(-c4cccc(F)c4)nn3)O[C@@H]2CO)cc1	.	.	9	.	.
c1ccc(CSc2ncn(-c3ccccc3)n2)cc1	46	.	45*	20	75
CCOC(=S)NC(=O)c1sc2ccccc2c1Cl	28	.	-1	1	2
Cc1cc(/C=C(/C#N)c2cccc(F)c2)c(C)n1-c1cccnc1	.	1	21	.	88*
CC(NC(=O)Cn1nc(C(=O)O)c2ccccc2c1=O)c1ccccc1 (centres undefined)	52*	1	-2	25	-2
O=C(Nc1ccccc1)c1ccc(Br)o1	11	13	39	17	42
COc1ccc(S(=O)(=O)NCc2ccccn2)cc1	-3	-2	4	-2	-9
COCCCn1c(-c2ccco2)nc2ccccc2c1=O	-74	.	-2	-68*	3
C[C@@H]1CN([C@@H](C)CO)C(=O)c2cccc(NS(=O)(=O)c3cccs3)c2O[C@@H]1CN(C)Cc1ccccc1	.	.	-1	.	.
COc1ccc(C2C3=C(Nc4ncnn42)c2ccccc2CCC3)cc1 (centres undefined)	-9	2	-3	-3	9
C[C@H](CO)N1C[C@H](C)[C@H](CN(C)C(=O)Cc2ccncc2)Oc2cc(C#CC3CCCC3)ccc2S1(=O)=O	.	.	5	.	.
CO[C@H]1CN(C)C(=O)c2cc(NC(C)=O)ccc2OC[C@H](C)N(C(=O)CC2CC2)C[C@H]1C	.	.	-4	.	.
O=C(N/N=C/c1cn(-c2cccs2)nc1-c1ccccc1)c1ccccc1Cl	59*	6	.	22	10
CC1=NN(C(N)=S)C(=O)C1N=Nc1cccc(Cl)c1C (centres undefined)	15	7	51*	12	.
SMILES	HSF1 activator	Wnt bcat act	esBAF inh	HSF1 inh	MITF act
Cc1ccc(-c2nc3ccc(Cl)cn3c2Cc2cccc(Cl)c2)cc1	.	46*	50*	.	.
CN(Cc1ccccc1)C(=O)c1ccccc1NC(=O)C1=CSCCO1	-79	1	-4	-76*	7
O=C(NCC[C@@H]1CC[C@@H](NC(=O)c2cccnc2)[C@H](CO)O1)Nc1ccc(C(F)(F)F)cc1	.	.	54*	.	.
O=C(CCCCCNC(=O)N1CCn2c1nc1ccccc12)NCc1ccc(Cl)cc1	51*	3	-2	32	2
CC(C)N(Cc1nccn1C)C(=O)CCc1nnc(CCCc2ccccc2)o1	17	69*	.	19	56
Cn1cccc1C(=O)OCc1cc(-c2ccco2)on1	.	27	83*	.	98*
Cc1noc(C)c1NC(=O)Nc1ccc2c(c1)C(=O)N([C@H](C)CO)C[C@H](C)[C@@H](CN(C)Cc1ccc(C(F)(F)F)cc1)OCCCC[C@H](C)O2	.	.	-4	.	.
COC(=O)c1cc(NC(=O)c2ccccc2)c(=O)oc1C	6	-2	.	7	2
CC(=O)Nc1cccc(-c2nc3ccccc3s2)c1	26	12	37	4	20
O=C(CSc1nccn(-c2ccc3c(c2)OCCO3)c1=O)Nc1ccccc1	-22	4	49*	-14	18
CC(NC(=O)c1ccncc1)C(c1cccs1)N1CCOCC1 (centres undefined)	5	-1	3	3	-7
Cc1cc(C)n(-c2nc(-c3ccc(Cl)cc3)cs2)n1	13	0	51*	11	36
O=C(NC(=C(Cl)Cl)S(=O)(=O)c1ccc(Cl)cc1)c1ccccc1	67*	7	27	57	-36
O=C1CSC(c2cn(-c3ccccc3)nc2-c2ccc3c(c2)OCCO3)N1CCN1CCOCC1 (centres undefined)	58*	.	2	14	1
CC(=O)Oc1ccc2occ(-c3ccccc3)c2c1	9	6	47*	-2	36
CN(C)c1ccc(-c2c(-c3ccc4c(c3)OCO4)noc2-c2ccsc2)cn1	21	.	25	25	36
COc1ccc(OC)c(NC(=O)CSCC(=O)O)c1	-92	.	-3	-90*	.
CCc1ccc(-c2cc(C)no2)cc1S(=O)(=O)N1CCN(c2ccccc2F)CC1	-6	-3	-7	8	-8
O=C(Nc1nccs1)OCc1ccccc1	19	34*	.	8	.
O=C(Nc1ccc(N2CCCC2)c(Cl)c1)c1ccco1	-4	41*	14	-5	48
c1ccc(Nc2scc(-c3ccccc3)[n+]2Cc2ccco2)cc1	25	53*	.	15	72
COC(=O)C1CCN(CC(=O)Nc2ccccc2Sc2ccccc2)CC1	19	-6	.	5	7
O=C(C[C@@H]1CC[C@@H](NS(=O)(=O)c2cccc(F)c2)[C@@H](CO)O1)NCc1ccc2c(c1)OCO2	.	.	1	.	.
COc1ccc(S(=O)(=O)N(C)C[C@@H]2OCCCC[C@H](C)Oc3ccc(NC(=O)Nc4ccccc4)cc3C(=O)N([C@@H](C)CO)C[C@@H]2C)cc1	.	.	3	.	.
Oc1oc(-c2ccccc2)nc1C=Nc1ccccc1	15	13	.	26	68
COCc1cn(CC[C@@H]2CC[C@H](NC(=O)Nc3ccc4c(c3)OCO4)[C@@H](CO)O2)nn1	.	.	-12	.	.
C[C@@H]1CN([C@@H](C)CO)C(=O)Cc2cc(NC(=O)Cc3cn(C)c4ccccc34)ccc2O[C@H]1CN(C)C(=O)Nc1ccc(C(F)(F)F)cc1	.	.	-5	.	.
C[C@@H]1CCCCO[C@@H](CN(C)Cc2ccc3c(c2)OCO3)[C@@H](C)CN([C@H](C)CO)C(=O)c2cc(NC(=O)CCCN(C)C)ccc2O1	.	.	0	.	.
Cc1ccc(Cn2ccc(-c3cnc(-c4ccccc4)s3)n2)cc1	45	.	79*	24	57
